# The other results are listed elsewhere or left out. Calls of active or inactive are those of the source. Cut-off read from the data, not from the text of the source: active = inhibition above about 25%; inactive = the rest.
# Test system: Botulinum neurotoxin type F light chain protease (Clostridium botulinum)
# Assay: BoNT/F light chain protease inhibitors, confirmation, biochemical, flow cytometry, cherry pick 2 (AID 602336)
# Details: multiplex microsphere protease cleavage assay, at 10 µM, stronger effect = higher value
row,SMILES,inhibition
1,Cc1cc2cc(CNC(=O)c3ccc(S(=O)(=O)N4CCOCC4)cc3)ccc2[nH]1,-10.8% (inactive)
2,COc1ccc(-c2cc3c(c4c2ccn4C)C2CCC3C2)cn1 (stereo not drawn),4.4% (inactive)
3,CCOc1ncccc1C(=O)OCC(=O)c1c[nH]c2ccccc12,3% (inactive)
4,CC(=O)OCCN(CCCn1c(-c2ccncc2)nc2ccccc21)c1nc(-c2ccc(C)cc2)cs1,4% (inactive)
5,Cc1ccc(CNC(=O)c2cccc3c2C(=O)c2ccc(N4CCC(C)CC4)cc2S3(=O)=O)cc1,6.1% (inactive)
6,O=C(OCC(=O)c1c[nH]c2ccccc12)c1cccc(O)c1,-3.8% (inactive)
7,Cc1cc2ccccc2n1CCNC(=O)COc1ccc2ccccc2c1,-12.9% (inactive)
8,O=C(CN1CCN(c2ccccc2O)CC1)NC(=O)NCc1ccccc1,-4.3% (inactive)
